95 molecules from PubChem BioAssay AID1645882 (National Center for Advancing Translational Sciences (NCATS), 2021) can be followed below.

Values joined by “and” are separate entries in the source; they are usually repeats but may differ in a detail not shown here. Equal values may be shown once. About 120 (0.75%) of roughly 16,000 compounds were called active. Inconclusive results (about 4%) are left out. The call rests on the fitted dose curve; in most records, active means well fitted inhibition curve with a large enough effect; inconclusive means small, poorly fitted or top-dose-only effect; inactive means no such curve, though single readings can be large or run the other way. The entries come from a sample that favours actives as a whole. Where a call stands in place of a potency, no number is given. Some compounds were tested as several samples or in several runs, with calls that do not always agree.
Potency means the concentration at half of the fitted maximal effect.

Chain of Rap guanine nucleotide exchange factor 3 (Homo sapiens) (O95398 whole entry, looked up): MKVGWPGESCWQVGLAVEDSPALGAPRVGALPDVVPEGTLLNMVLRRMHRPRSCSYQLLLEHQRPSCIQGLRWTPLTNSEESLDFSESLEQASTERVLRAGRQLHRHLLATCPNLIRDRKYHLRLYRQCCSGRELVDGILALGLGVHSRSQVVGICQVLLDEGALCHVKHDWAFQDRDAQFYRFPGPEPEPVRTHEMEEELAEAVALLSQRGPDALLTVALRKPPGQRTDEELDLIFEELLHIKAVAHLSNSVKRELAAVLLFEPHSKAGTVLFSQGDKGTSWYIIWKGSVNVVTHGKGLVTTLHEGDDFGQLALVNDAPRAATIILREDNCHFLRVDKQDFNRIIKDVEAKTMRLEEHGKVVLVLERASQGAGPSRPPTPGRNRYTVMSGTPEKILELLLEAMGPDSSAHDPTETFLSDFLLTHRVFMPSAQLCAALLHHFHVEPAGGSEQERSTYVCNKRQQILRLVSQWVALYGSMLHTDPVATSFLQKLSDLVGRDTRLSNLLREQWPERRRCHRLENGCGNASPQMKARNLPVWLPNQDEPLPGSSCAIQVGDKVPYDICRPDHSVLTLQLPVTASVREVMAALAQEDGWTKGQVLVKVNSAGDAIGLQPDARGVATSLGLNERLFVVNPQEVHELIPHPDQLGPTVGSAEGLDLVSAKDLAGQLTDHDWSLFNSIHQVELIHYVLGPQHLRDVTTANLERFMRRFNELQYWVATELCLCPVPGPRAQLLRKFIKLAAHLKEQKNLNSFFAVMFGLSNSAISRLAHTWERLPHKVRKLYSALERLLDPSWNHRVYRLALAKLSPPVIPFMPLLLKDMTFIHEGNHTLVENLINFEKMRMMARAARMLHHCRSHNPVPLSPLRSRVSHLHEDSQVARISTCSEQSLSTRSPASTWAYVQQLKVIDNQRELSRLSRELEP

This assay concerns the target Rap guanine nucleotide exchange factor 3 (Homo sapiens) (UniProt O95398). Put plainly: Validation qHTS for antagonist of cAMP-regulated guanine nucleotide exchange factor 3 (EPAC1). Further: nearly all actives have a fitted effect of over 75% in size. The following applies: EPAC1 Rap1B-BODIPY-GDP exchange, fluorescence; series mostly up to 150 µM. The method, boiled down: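 EPAC1 (100 nM) mixed with 250 nM RAP1B-BODIPY-GDP and 50 uM GDP; compounds in concentration series, 5 min at room temperature. Fluorescence (ex 480/em 540 nm) read every 5 min for 30 min; normalized to ATA control and DMSO.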
As to `COc1ccc(-c2nc3cnc(N(C)C)nc3n(C)c2=O)cc1`, the Potency result was “inactive”.

Regarding `CCCc1nc(C(C)(C)O)c(C(=O)OCc2oc(=O)oc2C)n1Cc1ccc(-c2ccccc2-c2nn[nH]n2)cc1`, the Potency result is “inactive”.

With `O=c1cc(-c2ccc(O)cc2)oc2cc(O)cc(O)c12`, the Potency result is “inactive”.

Turning to `O=c1cc(-c2ccc(O)c(O)c2)oc2cc(OC3OC(CO)C(O)C(O)C3O)cc(O)c12` (stereo not given), the Potency is 39.8 µM (active).

Turning to `Cc1cc2ccccc2c[n+]1CC(=O)c1ccc(F)cc1`, the Potency result is “inactive”.

In the case of `CC(=O)Oc1cc(OC(C)=O)c2c(c1)OC(c1ccc(OC(C)=O)c(OC(C)=O)c1)C(OC(C)=O)C2` (stereo not given), the Potency result was “inactive”.

Regarding `CN(C)C(=O)c1ccc(-c2ccc3ncnc(NC4CC4)c3c2)cc1`, the Potency entry was “inactive”.

As for `O=c1oc2c(O)c(O)cc3c(=O)oc4c(O)c(O)cc1c4c23`, the Potency entry was “inactive and 25.1 µM (active)”.

For the molecule `Nc1c(S(=O)(=O)O)cc(Nc2ccc(Nc3nc(Cl)nc(Nc4ccc(S(=O)(=O)O)cc4)n3)c(S(=O)(=O)O)c2)c2c1C(=O)c1ccccc1C2=O`, the Potency was 22.4 µM (active).

As for `CN(C)c1ccc(/C=C/c2ccnc3ccc4ccccc4c23)cc1`, the Potency is 100 µM (active).

With `COc1ccc(-n2c(CNC(=O)c3ccccc3C(F)(F)F)nnc2SC)cc1`, the Potency entry was “inactive”.

For `Cn1cccc1C(=O)N1CCC[C@@]2(CCN(c3cccc(-c4ccccc4)c3)C2)C1`, the Potency entry was “inactive”.

Turning to `C/C(N[C@@H]1CSCC1O)=C1/C(=O)CC2[C@@H]1C2(C)C` (stereo not given in full), the Potency entry is “inactive”.

Turning to `C[C@@H]1NC(=O)OC1c1ccco1` (stereo not given in full), the Potency result was “inactive”.

For the molecule `O=C(Oc1cc(OC(=O)c2ccccc2)c2c(c1)OC(c1ccc(OC(=O)c3ccccc3)c(OC(=O)c3ccccc3)c1)[C@@H](OC(=O)c1ccccc1)C2)c1ccccc1` (stereo not given in full), the Potency entry was “inactive”.

`Oc1ccc(C2Oc3cc(O)cc(O)c3CC2O)cc1` (stereo not given): the Potency entry is “inactive”.

On to `O=c1c(O)c(-c2ccc(O)cc2)oc2cc(O)cc(O)c12`, for which the Potency result is “inactive”.

Take `O=c1c(-c2ccc(O)cc2)coc2cc(O)cc(O)c12`: the Potency entry is “inactive”.

On to `N#C/C(=C\c1ccc(O)c(O)c1)C(=O)Nc1ccccc1`, for which the Potency is 79.4 µM (active) and inactive.

On to `CCCCCCCCCCCCCCCCSCC(COC)COP(=O)([O-])OCC[N+](C)(C)C` (stereo not given), for which the Potency result is “inactive”.

For the molecule `COc1ccc(C2Sc3ccccc3N(CCN(C)C)C(=O)[C@@H]2OC(C)=O)cc1` (stereo not given in full), the Potency result was “inactive”.

For `COc1c(O)cc2c(=O)oc3c(OC)c(O)cc4c(=O)oc1c2c34`, the Potency result was “inactive”.

As for `Cc1cccc(C(=O)NCc2nc(-c3cccc(NC(=O)C4CCCN(C)C4)c3)oc2C)n1` (stereo not given), the Potency entry is “inactive”.

As for `CCCCCCCCCCCC[n+]1ccc(C)c2ccccc21`, the Potency entry was “inactive”.

Regarding `CCCCc1oc2ccccc2c1C(=O)c1cc(I)c(OCCN(CC)CC)c(I)c1`, the Potency result is “inactive”.

With `CCCCCCC[n+]1ccc(C)c2ccccc21`, the Potency entry is “inactive”.

Consider `C=CC1=C(C)C2=CC3=NC(=C(CC(=O)[O-])C4=NC(=C(C)C4=C([O-])[O-])C=c4[n-]c(c(C)c4CC)=CC1=N2)C(CCC(=O)[O-])C3C.[Cu+2].[Na+].[Na+].[Na+]` (stereo not given), for which the Potency is 89.1 µM (active).

For `O=C(O)c1cc(-c2ccccc2)nc2ccccc12`, the Potency result was “inactive”.

As to `CC1O[C@@H](O[C@H]2C(Oc3cc(O)c4c(=O)cc(-c5ccc(O)cc5)oc4c3)OC(CO)C(O)C2O)C(O)C(O)C1O` (stereo not given in full), the Potency result was “inactive”.

Turning to `Cc1ccc(C(=O)Nc2cccc(-c3nc(CNC(=O)c4ccc(F)cc4Cl)c(C)o3)c2)s1`, the Potency result was “inactive”.

Regarding `COc1cc(OC)c(/C=C/c2ccc3ccccc3n2)c(OC)c1`, the Potency result was “inactive”.

With `O=c1c(O)c(-c2ccccc2)oc2cc(O)cc(O)c12`, the Potency entry was “inactive”.

For `COC(=O)C[C@](O)(CCCC(C)(C)O)C(=O)O[C@@H]1C(OC)=CC23CCCN2CCc2cc4c(cc2[C@H]13)OCO4` (stereo not given in full), the Potency entry was “inactive”.

With `CN1[C@@H]2CCC[C@@H]1CC(NC(=O)c1nn(C)c3ccccc13)C2` (stereo not given in full), the Potency entry is “inactive”.

For the molecule `N#CC[C@H](Cc1ccccc1)N1CCN(Cc2ccccc2)CCC1=O`, the Potency result is “inactive”.

As for `Cc1cc(-c2ccnc(-n3ncc(C(=O)NCCc4cccnc4)c3C)n2)c(C)s1`, the Potency result is “inactive”.

`COc1ccccc1CCNc1ncnc2sc(C(=O)N3CCCCC3)c(C)c12`: the Potency entry was “inactive”.

For the molecule `O=C(OC[C@H]1O[C@@H](OC(=O)c2cc(O)c(O)c(OC(=O)c3cc(O)c(O)c(O)c3)c2)[C@H](OC(=O)c2cc(O)c(O)c(OC(=O)c3cc(O)c(O)c(O)c3)c2)[C@@H](OC(=O)c2cc(O)c(O)c(OC(=O)c3cc(O)c(O)c(O)c3)c2)[C@@H]1OC(=O)c1cc(O)c(O)c(OC(=O)c2cc(O)c(O)c(O)c2)c1)c1cc(O)c(O)c(OC(=O)c2cc(O)c(O)c(O)c2)c1`, the Potency was 11.2 µM (active).

`Cc1ccc2c(c1)C(=O)[C@@]1(O)CCN(c3ccccc3)C1=N2`: the Potency entry was “inactive”.

With `Cc1cc(O)c(C=O)c(O)c1C(=O)O`, the Potency entry is “inactive”.

For the molecule `Oc1cc(O)c2c(c1)O[C@H](c1ccc(O)c(O)c1)[C@H](O)C2`, the Potency was 79.4 µM (active).

As for `CC(C)c1ccc(CN2CCC3(CCC(CNC(=O)c4ccn(C)n4)O3)CC2)cc1` (stereo not given), the Potency entry was “inactive”.

On to `NC(C(=O)O)c1cc(O)cc(O)c1` (stereo not given), for which the Potency result is “inactive”.

Turning to `CCCCCCCCCCCCC[N+](C)(C)Cc1ccccc1`, the Potency result was “inactive”.

Take `FC(F)(F)c1ccccc1-c1cncnc1NCCc1cnc[nH]1`: the Potency result is “inactive”.

`OCC1OC(n2cnc3c(=S)nc[nH]c32)C(O)C1O` (stereo not given): the Potency result is “inactive”.

For `COc1ccc(CNc2nc(-c3ccccc3OC)nc3ccccc23)c(OC)c1`, the Potency result is “inactive”.

On to `CC1CC[C@@]2(C(=O)O)CCC3(C)C(=CCC4[C@]5(C)CC(O)C(O)[C@](C)(CO)C5C(O)C[C@@]43C)C2C1C` (stereo not given in full), for which the Potency entry is “inactive”.

As to `COc1cc(O)c2c(=O)c(O)c(-c3ccc(O)c(O)c3)oc2c1`, the Potency result was “inactive”.

Turning to `CCCCC/C=C\C/C=C\C/C=C\C/C=C\CCCC(=O)O`, the Potency is 70.8 µM (active) and inactive.

In the case of `Cc1ccc2c(/C=C/c3ccc(N(C)C)cc3)ccnc2c1C`, the Potency result was “inactive”.

For `Cc1c(C(=O)N(C)C(C)C)sc2ncnc(NCCCN3CCOCC3)c12`, the Potency entry is “inactive”.

`CC1CN(CC(=O)NCCc2ccncc2)Cc2ccccc2O1` (stereo not given): the Potency result is “inactive”.

Turning to `Clc1ccc2ncnc(NCc3ccc4c(c3)OCO4)c2c1`, the activity change, negative = inhibition is 14.1% [at 201 µM] (inactive).

For `COc1cccc(-c2nc(N3CCNCC3)c3ccccc3n2)c1`, the Potency result is “inactive”.

Turning to `Oc1cc(O)c2c(c1)OC(c1cc(O)c(O)c(O)c1)C(O)C2` (stereo not given), the Potency result is “inactive”.

As for `CC1(C)CC2/C(CO)=C/C=C/[C@](C)(O)CC[C@]21O` (stereo not given in full), the Potency result was “inactive”.

Take `CCCCCCCCCCCCCCCC[N+](C)(C)Cc1ccccc1`: the Potency was 112 µM (active).

Consider `N[C@@H](Cc1ccc(O)c(I)c1)C(=O)O`, for which the activity change, negative = inhibition was -7.65% [at 75.8 µM] (inactive).

Take `Cc1ccc2c(Cl)cc(Cl)c(O)c2n1`: the Potency result is “inactive”.

`Cc1cccc2[nH]cc(/C=C3/C=Nc4ccccc43)c12`: the Potency result was “inactive”.

`CCCCCCCCCCCC[N+](C)(C)Cc1ccccc1`: the Potency result is “inactive”.

Turning to `C[C@H](NC(=O)/C(C#N)=C/c1ccc(O)c(O)c1)c1ccccc1`, the Potency is 89.1 µM (active) and inactive.

As for `Oc1c(Cl)cc(Cl)cc1Sc1cc(Cl)cc(Cl)c1O`, the Potency was 79.4 µM (active).

Consider `O=S1(=O)CCO[C@H]2CCCC[C@@H]2N1Cc1ccccc1Br`, for which the Potency entry was “inactive”.

As to `CC(=O)N1CCC2(CC1)CN(c1cccc(-c3ccccc3)c1)C2`, the Potency entry was “inactive”.

In the case of `COc1cccc(Cn2c(=O)c(-c3ccc(F)c(F)c3)nc3cncnc32)c1`, the Potency result was “inactive”.

Consider `Oc1c(Cl)cc(Cl)c2cccnc12`, for which the Potency entry was “inactive”.

Regarding `O=C1Nc2ccc(I)cc2/C1=C/c1cc(Br)c(O)c(Br)c1`, the Potency is 89.1 µM (active) and 79.4 µM (active) and inactive.

`COc1ccc2[nH]cc(CCO)c2c1`: the Potency result was “inactive”.

Take `CO[C@H]1C=CO[C@@]2(C)Oc3c(C)c(O)c4c(O)c(c(/C=N/N5CCN(C)CC5)c(O)c4c3C2=O)NC(=O)/C(C)=C\C=C[C@H](C)[C@H](O)[C@@H](C)[C@@H](O)[C@@H](C)[C@H](OC(C)=O)[C@@H]1C`: the Potency was 89.1 µM (active).

On to `O=C(NCc1cccnc1)[C@@H]1CC=C[C@@H]2CCN(Cc3ccc(Cl)c(Cl)c3)C(=O)[C@@H]21`, for which the Potency entry is “inactive”.

In the case of `CCc1cccc2c(C(O)c3c[nH]c4ccccc34)c[nH]c12` (stereo not given), the Potency result was “inactive”.

On to `CS(=O)(=O)Nc1cccc(-c2nccc(NCc3cccs3)n2)c1`, for which the Potency result was “inactive”.

Consider `CCCc1c(OCCCOc2ccc(OCC(=O)O)cc2)ccc(CC=O)c1O`, for which the Potency was 100 µM (active).

As for `CC(=O)c1ccc2oc3ccccc3c(=O)c2c1`, the Potency result was “inactive”.

`O=C1C=CC2=C3c4cc(O)c(O)cc4CC3(O)COC2=C1O` (stereo not given): the Potency is 56.2 µM (active) and 25.1 µM (active).

Turning to `CN(C)/N=N/c1nc[nH]c1C(N)=O`, the Potency result was “inactive”.

As for `COc1ccc(C(=O)CC(=O)c2ccc(C(C)(C)C)cc2)cc1`, the Potency is 79.4 µM (active).

Consider `O=S(=O)(NCc1nc(N2CCCC2)c2cc(Cl)ccc2n1)c1ccccc1OC(F)(F)F`, for which the Potency entry was “inactive”.

Consider `O=C(c1nc2ncccn2n1)N1CCOc2ccc(C(O)C(c3ccccc3)c3ccccc3)cc2C1` (stereo not given), for which the Potency entry was “inactive”.

Regarding `CCc1ccc(CCOc2ccc(CC3SC(=O)NC3=O)cc2)nc1` (stereo not given), the Potency result is “inactive”.

Regarding `OCCN1CCN(CCCN2c3ccccc3Sc3ccc(Cl)cc32)CC1`, the Potency entry is “inactive”.

For the molecule `Cc1nc(N=Nc2ccc(S(=O)(=O)O)cc2S(=O)(=O)O)c(COP(=O)(O)O)c(C=O)c1O`, the Potency entry is “inactive and 12.6 µM (active)”.

Take `CCCN1CCC(=O)N([C@H](CO)Cc2ccccc2)CC1`: the Potency result is “inactive”.

On to `c1cncc(CNc2nc(-c3ccc4c(c3)OCO4)nc3ccccc23)c1`, for which the Potency result is “inactive”.

With `CCCCCCCCCCCCCC[N+](C)(C)C`, the Potency result is “inactive”.

Regarding `Oc1ccc2c(c1)OC(c1ccc(O)c(O)c1)C(O)C2` (stereo not given), the Potency entry is “inactive”.

In the case of `COc1cc(N)c(N)cc1OC`, the Potency entry was “inactive”.

For `COc1ccc(-c2coc3cc(O)cc(O)c3c2=O)cc1`, the Potency entry is “inactive”.

Regarding `Cc1cc2c(cc1C)N[C@]1(C[C@H]3CCCC(=O)N4CC[C@@H](C1)[C@@H]34)C(=NCc1ccccc1)N2`, the Potency entry was “inactive”.

Turning to `O=C(NCC1Cc2cccc(-c3cnccn3)c2O1)c1ccc2c(c1)OCCO2` (stereo not given), the Potency result was “inactive”.

For the molecule `COc1ccc(C2OC3C(CO)OC(n4cnc5c(=O)[nH]c(N)nc54)C3O2)cc1` (stereo not given), the Potency result was “inactive”.

With `O=c1c(O)c(-c2ccc(O)c(O)c2)oc2cc(O)cc(O)c12`, the Potency entry was “inactive and 79.4 µM (active)”.

As to `CC(C)C[C@@H](CO)N1CCN(Cc2ccccc2)CCC1=O`, the Potency result is “inactive”.
